From PubChem BioAssay
Most compounds without a hit are left out; they make up all but 10% or so of the library.
Six1-Eya2 inh: qHTS Assay for Inhibitors of the Six1/Eya2 Interaction; activity change, % (no concentration beside the values); 360,000 compounds, 0.56% hits; Homeobox protein SIX1 (Homo sapiens) + Protein phosphatase EYA2 (Homo sapiens), …; AlphaScreen GST-Six1/His-Eya2 binding, biochemical; active compounds read low; in the data active = activity change below about -65%; inconclusive = mostly about -30% to -63%
Target sequence (O00167 whole entry, looked up): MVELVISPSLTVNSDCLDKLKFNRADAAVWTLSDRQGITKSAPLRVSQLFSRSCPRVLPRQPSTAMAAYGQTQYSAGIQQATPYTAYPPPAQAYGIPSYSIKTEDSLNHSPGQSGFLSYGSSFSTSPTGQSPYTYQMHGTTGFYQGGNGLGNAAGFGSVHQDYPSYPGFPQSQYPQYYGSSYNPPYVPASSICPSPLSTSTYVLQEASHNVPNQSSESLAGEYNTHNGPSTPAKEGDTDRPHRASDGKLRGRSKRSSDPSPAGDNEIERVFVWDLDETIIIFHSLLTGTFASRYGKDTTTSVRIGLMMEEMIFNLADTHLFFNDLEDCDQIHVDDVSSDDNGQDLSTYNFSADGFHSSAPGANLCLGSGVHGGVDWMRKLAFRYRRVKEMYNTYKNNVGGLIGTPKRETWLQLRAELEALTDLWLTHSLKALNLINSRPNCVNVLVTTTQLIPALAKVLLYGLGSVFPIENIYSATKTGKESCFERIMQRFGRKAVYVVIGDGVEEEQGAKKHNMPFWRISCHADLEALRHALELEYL
Target sequence (Q15475 whole entry, looked up): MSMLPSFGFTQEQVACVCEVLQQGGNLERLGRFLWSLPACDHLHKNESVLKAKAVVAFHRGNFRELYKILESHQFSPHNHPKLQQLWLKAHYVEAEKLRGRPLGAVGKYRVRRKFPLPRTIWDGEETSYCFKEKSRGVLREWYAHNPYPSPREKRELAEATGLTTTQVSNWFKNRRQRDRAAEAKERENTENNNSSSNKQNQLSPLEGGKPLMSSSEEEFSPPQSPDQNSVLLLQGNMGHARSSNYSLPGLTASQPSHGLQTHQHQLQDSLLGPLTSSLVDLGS
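GST-Six1 + His-Eya2 (5X stock: 250/500 nM); Tris pH 8.0, 300 mM NaCl, 0.05% BSA, 0.02% Tween 20; GSH donor/Ni acceptor beads; 1 h 37 °C dark; AlphaScreen readout.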
CtBP-E1A inh: qHTS Assay for Inhibitors of the CtBP/E1A Interaction; CtBP / adenovirus E1A interaction (AlphaScreen); activity change, % (concentration not given with the values); 340,000 compounds, 0.49% hits; AID 651724, 2012; AlphaScreen GST-E1A/His-CtBP binding, 1536-well; active compounds read low; in the data active = activity change below about -65%; inconclusive = mostly about -30% to -63%
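Protein mix (5X: 125 nM each GST-E1A, His-CtBP) was incubated with pinned compound 2 h at 37 deg C in dark, in 50 mM Tris pH 8.0 buffer with 300 mM NaCl. Glutathione donor and nickel acceptor beads followed; AlphaScreen signal read after 1 h.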
G9a inh: qHTS Assay for Inhibitors of Histone Lysine Methyltransferase G9a | Histone-lysine N-methyltransferase EHMT2 (Homo sapiens), Q96KQ7 | Potency, µM (top dose mostly 102 µM), most hits filed as inhibitors | G9a H3K9 monomethylation, AlphaScreen, 2 h | 350,000 compounds, 8.8% hits; also: nearly all actives have a fitted effect of over 75% in size
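G9a (20 nM) was preincubated 15 min with compound, then reacted 2 h at room temperature with 500 nM biotin-H3K9 peptide and 20 µM SAM. Monomethyl-H3K9 detected by AlphaScreen using anti-H3K9me1 antibody.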
HP1b binding inh: HTS for Inhibitors of HP1-beta Chromodomain Interactions with Methylated Histone Tails; 390,000 compounds, 0.56% hits; Chromobox protein homolog 1 (Homo sapiens), P83916; AlphaScreen HP1-beta / biotin-H3K9me3 peptide binding; Potency, µM (highest dose often 114 µM), usual class: inhibitors; also: nearly all actives have a fitted effect of over 70% in size
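HP1-beta protein (50 nM final) preincubated 30 min at room temperature with biotinylated H3(1-18)K9me3 peptide (50 nM) in PBS pH 7.4, 0.01% Tween-20, then compound added for 30 min. AlphaScreen streptavidin donor/nickel chelate acceptor beads (10 ug/mL final), 30 min dark, luminescence read.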
JMJD2A Tudor: qHTS Assay for Inhibitors of JMJD2A-Tudor Domain. 390,000 compounds, 4.4% hits. AlphaScreen JMJD2A-Tudor / H3K4me3 peptide binding. AID 504339, 2011. Potency, µM (highest dose often 114 µM), hits mostly inhibitors; also: nearly all actives have a fitted effect of over 50% in size
BAZ2B inh: qHTS Assay for Inhibitors of BAZ2B. AlphaScreen BAZ2B-H3K14Ac peptide displacement. Potency, µM (top dose mostly 114 µM), actives largely listed as inhibitors. 360,000 compounds, 4.4% hits. AID 504333, 2011; also: nearly all actives have a fitted effect of over 60% in size
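BAZ2B (50 nM) with biotin-H3(5-23)K14Ac peptide (50 nM) in PBS pH 7.4, 0.01% Tween-20, preformed 30 min, then compound 30 min at room temperature; top concentration 110uM. AlphaScreen streptavidin donor/nickel chelate acceptor beads (10 ug/mL final), 20 min dark, signal read.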
A number is an active result; . = inactive; ? = inconclusive; / = no result given; [ ] = another dose, or the depositor's remark. Unless noted, calls follow the shape of the dose curve; as a rule, active = well fitted inhibition curve with a large enough effect; inconclusive = small, poorly fitted or top-dose-only effect; inactive = no such curve, though single readings can be large or run the other way.

SMILES | Six1-Eya2 inh | CtBP-E1A inh | G9a inh | HP1b binding inh | JMJD2A Tudor | BAZ2B inh
CCN1CCC(N(Cc2cccc(OC)c2)C(=O)Nc2cccc(C(F)(F)F)c2)CC1 | / | / | . | . | . | .
Cc1[nH]c(=O)[nH]c(=O)c1/C=N/NC(=O)[C@@H](N)CC(C)C | -87 | . | ? | . | ? | 50µM
O=C1C2C3C=CC(CNS(=O)(=O)c4ccccc4[N+](=O)[O-])(O3)C2C(=O)N1c1ccccc1 (configuration not stated) | . | . | 4.5µM | ? | ? | .
Cc1ccc(N/N=C(\C#N)C(N)=S)c(C)c1 | . | . | 10µM | ? | 45µM | ?
Cc1ccc(/C=[N+](\[O-])c2ccc(N(C)C)cc2)c2nsnc12 | ? | . | 8.9µM | 28µM | 25µM | 32µM
CCOC(=O)c1cc(-c2ccc(F)cc2)n(CCC(=O)Nc2nc3ccc(OC)cc3s2)c1C | / | / | . | . | 56.2µM | ?
Cc1cc(C)cc(N2C(=O)c3nccnc3C2=O)c1 | . | . | . | . | . | .
COC(=O)[C@]1(C)N[C@H](c2ccc(-c3ccc(OC)cc3)cc2)[C@@H]2C(=O)N(C)C(=O)[C@@H]21 | . | . | / | . | . | /
Cc1nc2nc(-c3ccc(Cl)cc3)cn2nc1C | . | . | .[12.7 µM] | . | . | .
O=C(C=Cc1ccco1)c1ccco1 | . | . | / | . | . | /
Cc1cccc(C(C)(C)C)c1OCCOCCN1CCCC1 | . | . | ? | . | 2.24µM | .
COc1ccc(-c2csc(Cc3nnc4n3CCCCC4)n2)cc1 | . | . | .[12.7 µM] | . | . | ?
CCC(=O)OCc1cnc(C)c2oc(=O)c(C(=O)Nc3ccc(CC)cc3)cc12 | / | / | . | . | . | .
Cc1ccc(NS(=O)(=O)c2ccc3c(c2)N(C)C(=O)CC(=O)N3C)cc1Cl | / | / | . | . | . | .
CCN(CC)c1ccc(Nc2cc3n(c(=O)n2)CCc2cc(OC)c(OC)cc2-3)cc1 | ? | -84 | 20µM | ? | 45µM | 22µM
CCc1ccc(S(=O)(=O)c2nnn3c2nc(N(C)Cc2ccccc2)c2cc(Cl)ccc23)cc1 | / | / | . | . | . | .
CCc1cc2c(s1)c1cnn(Cc3ccccc3F)c(=O)c1n2C | / | / | / | / | . | /
COC(=O)CCc1sc(Nc2ccc(OC)cc2)nc1-c1ccc(OC)cc1 | / | / | 8.91µM | . | ? | .
Clc1ccc2c(c1)C(C1=NCCN1)c1ccccc1CS2 (configuration not stated) | . | . | . | . | . | .
CCOC(=O)CNCCC(=O)c1ccc(Br)cc1 | . | . | 7.1µM | . | ? | ?
CCSC1=N/C(=C\c2ccc(-c3ccccc3[N+](=O)[O-])o2)C(=O)S1 | . | . | .[0.501 µM] | 10µM | ? | 7.94µM
CC(=O)Nc1ccc(C2=NNC(=NCC3CCCO3)SC2)cc1 (configuration not stated) | . | . | 14.1µM | . | . | .
COc1ccc(C2CC(c3ccccc3)=NN2C(=S)Nc2ccccc2)cc1 (configuration not stated) | . | . | ? | . | . | ?
CC(=O)Nc1ccccc1OCc1cc(=O)n2c3c(sc2n1)CCCC3 | / | / | . | . | . | .
COc1ccccc1CCNC(=O)CSc1nnc2ccc(-c3ccncc3)nn12 | . | . | 50µM | . | .[11.4 µM] | .
c1ccc(-c2nc(-c3cccnc3)n[nH]2)cc1 | / | / | . | / | / | .
CCOC(=O)c1cnc2cc(C(F)(F)F)ccc2c1N1CCN(c2cccc(Cl)c2)CC1 | / | / | . | . | . | .
Cc1ccc(Nc2nc(N)nc(N)c2S(=O)(=O)c2ccccc2)cc1 | / | / | . | . | . | .
Cc1ccc(-c2nnn(CC(=O)N3CCC(C)CC3)n2)o1 | . | . | 35µM | . | . | .
